Records with an inconclusive call do not appear. Activity calls are given as the source filed them. How the source made its calls: active means hit-call score of the fitted dose curve at least 0.9, where 1 is the maximum; inconclusive means response in the unintended direction; inactive means score below 0.9.
Columns and labels:
[1] = molecular target: human Protein Tyrosine Phosphatase Receptor Type B (PTPRB), PTPRB (gene 5787) (UniProt P23467); experiment: NVS_ENZ_hPTPRB: NovaScreen (NVS) Enzymatic Assay for human Protein Tyrosine Phosphatase Receptor Type B (PTPRB) (AID 2283211)
How it was run: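 Recombinant human PTPRB with a fluorescent substrate, product separated by electrophoretic mobility shift; read 1 h after dosing. Primary screen in duplicate at 25 uM; actives then retested in concentration series; loss of signal versus DMSO.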

[2] = molecular target: human Protein Tyrosine Phosphatase Receptor Type F (PTPRF), PTPRF (gene 5792) (UniProt P10586); experiment: NVS_ENZ_hPTPRF: NovaScreen (NVS) Enzymatic Assay for human Protein Tyrosine Phosphatase Receptor Type F (PTPRF) (AID 2283213)
How it was run: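 Cell-free fluorescence enzyme assay with recombinant protein and substrate; product separated by electrophoretic mobility shift. Read 1 h after dosing, single 25 uM duplicate screen, then concentration-response up to 50 uM; loss of signal vs DMSO.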

[3] = molecular target: human Protein Tyrosine Phosphatase Receptor Type M (PTPRM), PTPRM (gene 5797) (UniProt P28827); experiment: NVS_ENZ_hPTPRM: NovaScreen (NVS) Enzymatic Assay for human Protein Tyrosine Phosphatase Receptor Type M (PTPRM) (AID 2283215)
How it was run: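 Cell-free recombinant PTPRM with fluorogenic substrate; product separated from substrate by electrophoretic mobility shift and read by fluorescence, 1.33 h after dosing. Primary screen single concentration (25 uM) in duplicate; actives retested in concentration series; loss of signal versus DMSO.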

[4] = molecular target: human Sirtuin 2 (SIRT2), SIRT2 (gene 22933) (UniProt Q8IXJ6); experiment: NVS_ENZ_hSIRT2: NovaScreen (NVS) Enzymatic Assay for human Sirtuin 2 (SIRT2) (AID 2283217)
How it was run: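 Cell-free recombinant human SIRT2, fluorescent substrate with product separated by electrophoretic mobility shift, 1 hr. Screened in duplicate at 25 uM; hits rerun singly in concentration-response up to 50 uM, relative to DMSO.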

[5] = molecular target: human Sirtuin 1 (SIRT1), SIRT1 (gene 23411) (UniProt Q96EB6); experiment: NVS_ENZ_hSIRT1: NovaScreen (NVS) Enzymatic Assay for human Sirtuin 1 (SIRT1) (AID 2283219)
How it was run: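 Cell-free recombinant SIRT1 with a fluorescent substrate; substrate and product separated by electrophoretic mobility shift and read by fluorescence intensity, 1 h after dosing. Primary screen at 25 uM in duplicate; hits re-run in concentration-response up to 50 uM, relative to DMSO.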

[6] = molecular target: human Sirtuin 3 (SIRT3), SIRT3 (gene 23410) (UniProt Q9NTG7); experiment: NVS_ENZ_hSIRT3: NovaScreen (NVS) Enzymatic Assay for human Sirtuin 3 (SIRT3) (AID 2283222)
How it was run: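 Cell-free enzyme assay with recombinant protein and fluorescent substrate, product separated by electrophoretic mobility shift; read 1 hour after dosing. Screened in duplicate at 25 uM, then singleton concentration-response up to 50 uM; loss of signal versus DMSO.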

[7] = molecular target: human Vascular Endothelial Growth Factor Receptor 3 (VEGFR3), FLT4 (gene 2324) (UniProt P35916); experiment: NVS_ENZ_hVEGFR3: NovaScreen (NVS) Enzymatic Assay for human Vascular Endothelial Growth Factor Receptor 3 (VEGFR3) (AID 2283229)
How it was run: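 Cell-free recombinant VEGFR3 kinase reaction with fluorescent substrate, read 1 h after dosing by electrophoretic mobility shift separation of substrate and product. Single-concentration duplicate screen at 25 uM, then concentration-response up to 50 uM; loss of activity versus DMSO.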

[8] = molecular target: human Vascular Endothelial Growth Factor Receptor 2 (VEGFR2), KDR (gene 3791) (UniProt P35968); experiment: NVS_ENZ_hVEGFR2: NovaScreen (NVS) Enzymatic Assay for human Vascular Endothelial Growth Factor Receptor 2 (VEGFR2) (AID 2283230)
How it was run: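 Cell-free recombinant VEGFR2 kinase, fluorescent substrate with electrophoretic mobility-shift separation; read 1 h after dosing. Screened at 25 uM in duplicate, hits to concentration-response up to 50 uM; loss-of-signal versus DMSO.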

[9] = molecular target: sheep Cyclooxygenase-2 (Cox2), PTGS2 (gene 443460) (UniProt P79208); experiment: NVS_ENZ_oCOX2: NovaScreen (NVS) Enzymatic Assay for sheep Cyclooxygenase-2 (Cox2) (AID 2283231)
How it was run: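 Enzyme from ovine placenta, cell-free; colorimetric absorbance read 0.66 hour after dosing, loss of signal vs DMSO. Screened in duplicate at 25 uM, then concentration-response up to 50 uM.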

[10] = molecular target: human Protein Tyrosine Phosphatase Non-receptor Type 6 (PTPN6), PTPN6 (gene 5777) (UniProt P29350); experiment: NVS_ENZ_hPTPN6: NovaScreen (NVS) Enzymatic Assay for human Protein Tyrosine Phosphatase Non-receptor Type 6 (PTPN6) (AID 2283210)
How it was run: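 Cell-free assay with recombinant PTPN6 expressed in SF9 cells, fluorescent substrate, product separated from substrate by electrophoretic mobility shift; read 1.33 hours after dosing. Primary screen in duplicate at 25 uM, actives retested in concentration series; DMSO baseline.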

[11] = molecular target: rabbit Imidazoline 2 Central (I2C), CKB (gene 100009085) (UniProt P00567); experiment: NVS_ENZ_rabI2C: NovaScreen (NVS) Enzymatic Assay for rabbit Imidazoline 2 Central (I2C) (AID 2283228)
How it was run: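 Rabbit brain membranes, cell-free; readout by filter-based scintillation counting 1.5 hours after dosing, loss of signal vs DMSO. Initial duplicate test at 25 uM, then concentration-response with 50 uM top concentration.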

[12] = molecular target: rat Constitutive Nitric Oxide Synthase (CNOS), Nos1 (gene 24598) (UniProt P29476); experiment: NVS_ENZ_rCNOS: NovaScreen (NVS) Enzymatic Assay for rat Constitutive Nitric Oxide Synthase (CNOS) (AID 2283236)
How it was run: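 Enzyme activity in rat brain membrane preparation, read 1 h after dosing by filter-based radiometric scintillation counting. Primary screen in duplicate at 25 uM; actives (e.g., ≥30% inhibition) then run in concentration-response up to 50 uM.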

[13] = tested on: bovine Angiotensin II Receptor Type 2 (AT2), gene 407157; experiment: NVS_GPCR_bAT2: NovaScreen (NVS) G Protein-Coupled Receptor Assay for bovine Angiotensin II Receptor Type 2 (AT2) (AID 2283240)
How it was run: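 Radioligand displacement on bovine cerebellar membranes, 1 hour incubation, filter-based scintillation counting; loss of signal vs DMSO. Duplicate single-point screen at 25 uM, then concentration-response to 50 uM maximum.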

[14] = molecular target: bovine Dopamine Receptor (DR), Non-selective Binding, DRD1 (gene 281125) (UniProt Q95136); experiment: NVS_GPCR_bDR_NonSelective: NovaScreen (NVS) G Protein-Coupled Receptor Assay for bovine Dopamine Receptor (DR), Non-selective Binding (AID 2283241)
How it was run: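 Bovine striatal membranes; radioligand displacement read by filtration and scintillation counting 1 h after dosing, loss of signal vs DMSO. Screened in duplicate at 25 uM, then concentration-response for hits.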

[15] = molecular target: sheep Cyclooxygenase-1 (Cox1), PTGS1 (gene 443551) (UniProt P05979); experiment: NVS_ENZ_oCOX1: NovaScreen (NVS) Enzymatic Assay for sheep Cyclooxygenase-1 (Cox1) (AID 2283239);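 further: actives reduce cyclooxygenase activity so potencies are for inhibitors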
How it was run: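 Native ovine seminal vesicle protein serves as enzyme source in this biochemical assay. Colorimetric signal is recorded 0.66 h after chemical addition, and decreases versus the DMSO control define activity.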

[16] = molecular target: human SRC Proto-Oncogene, Non-receptor Tyrosine Kinase (SRC), SRC (gene 6714) (UniProt P12931); experiment: NVS_ENZ_hSRC: NovaScreen (NVS) Enzymatic Assay for human SRC Proto-Oncogene, Non-receptor Tyrosine Kinase (SRC) (AID 2283223)
How it was run: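 Cell-free kinase activity assay with fluorescent substrate, product separated by electrophoretic mobility shift, read 1 h after dosing. Duplicate single point at 25 uM, then concentration-response up to 50 uM; loss of signal versus DMSO.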

[17] = molecular target: rat Catechol-O-Methyl Transferase (COMT), Comt (gene 24267) (UniProt P22734); experiment: NVS_ENZ_rCOMT: NovaScreen (NVS) Enzymatic Assay for rat Catechol-O-Methyl Transferase (COMT) (AID 2283235)
How it was run: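 Cell-free enzyme activity with protein extracted from rat dorsal striatum, measured by HPLC with absorbance detection. Compounds screened at 25 uM in duplicate; actives then run in concentration-response up to 50 uM, loss of signal versus DMSO.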

[18] = molecular target: human Vascular Endothelial Growth Factor Receptor 1 (VEGFR1), FLT1 (gene 2321) (UniProt P17948); experiment: NVS_ENZ_hVEGFR1: NovaScreen (NVS) Enzymatic Assay for human Vascular Endothelial Growth Factor Receptor 1 (VEGFR1) (AID 2283226)
How it was run: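 Cell-free assay of recombinant human VEGFR1 kinase with substrate, measured 1 h after dosing; fluorescence with electrophoretic mobility-shift separation of substrate and product, referenced to DMSO; primary screen at 25 uM in duplicate, actives then run in concentration series.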

human Sirtuin 3 (SIRT3), SIRT3 (gene 23410), sequence (Q9NTG7 whole entry, looked up): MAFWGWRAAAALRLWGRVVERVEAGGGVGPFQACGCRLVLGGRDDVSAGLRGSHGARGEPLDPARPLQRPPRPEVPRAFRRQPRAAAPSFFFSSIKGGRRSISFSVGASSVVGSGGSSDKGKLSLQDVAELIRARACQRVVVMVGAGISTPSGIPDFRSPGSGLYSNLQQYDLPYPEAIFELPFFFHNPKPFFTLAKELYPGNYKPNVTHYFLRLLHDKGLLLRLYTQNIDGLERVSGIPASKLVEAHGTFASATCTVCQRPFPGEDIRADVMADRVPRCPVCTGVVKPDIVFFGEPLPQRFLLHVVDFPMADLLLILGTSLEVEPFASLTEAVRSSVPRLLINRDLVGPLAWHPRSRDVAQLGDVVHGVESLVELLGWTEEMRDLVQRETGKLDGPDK
rabbit Imidazoline 2 Central (I2C), CKB (gene 100009085), sequence (P00567 whole entry, looked up): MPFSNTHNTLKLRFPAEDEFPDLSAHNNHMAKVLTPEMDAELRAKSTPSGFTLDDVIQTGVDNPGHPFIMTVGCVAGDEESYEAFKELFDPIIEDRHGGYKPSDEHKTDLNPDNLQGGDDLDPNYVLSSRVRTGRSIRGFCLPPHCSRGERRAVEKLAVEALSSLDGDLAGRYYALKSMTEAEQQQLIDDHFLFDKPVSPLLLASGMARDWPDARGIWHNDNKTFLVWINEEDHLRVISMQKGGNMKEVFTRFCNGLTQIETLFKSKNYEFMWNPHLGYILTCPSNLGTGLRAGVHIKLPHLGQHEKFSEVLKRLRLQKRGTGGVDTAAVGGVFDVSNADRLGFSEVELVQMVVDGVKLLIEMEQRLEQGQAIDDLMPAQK
human Sirtuin 1 (SIRT1), SIRT1 (gene 23411), sequence (Q96EB6 whole entry, looked up): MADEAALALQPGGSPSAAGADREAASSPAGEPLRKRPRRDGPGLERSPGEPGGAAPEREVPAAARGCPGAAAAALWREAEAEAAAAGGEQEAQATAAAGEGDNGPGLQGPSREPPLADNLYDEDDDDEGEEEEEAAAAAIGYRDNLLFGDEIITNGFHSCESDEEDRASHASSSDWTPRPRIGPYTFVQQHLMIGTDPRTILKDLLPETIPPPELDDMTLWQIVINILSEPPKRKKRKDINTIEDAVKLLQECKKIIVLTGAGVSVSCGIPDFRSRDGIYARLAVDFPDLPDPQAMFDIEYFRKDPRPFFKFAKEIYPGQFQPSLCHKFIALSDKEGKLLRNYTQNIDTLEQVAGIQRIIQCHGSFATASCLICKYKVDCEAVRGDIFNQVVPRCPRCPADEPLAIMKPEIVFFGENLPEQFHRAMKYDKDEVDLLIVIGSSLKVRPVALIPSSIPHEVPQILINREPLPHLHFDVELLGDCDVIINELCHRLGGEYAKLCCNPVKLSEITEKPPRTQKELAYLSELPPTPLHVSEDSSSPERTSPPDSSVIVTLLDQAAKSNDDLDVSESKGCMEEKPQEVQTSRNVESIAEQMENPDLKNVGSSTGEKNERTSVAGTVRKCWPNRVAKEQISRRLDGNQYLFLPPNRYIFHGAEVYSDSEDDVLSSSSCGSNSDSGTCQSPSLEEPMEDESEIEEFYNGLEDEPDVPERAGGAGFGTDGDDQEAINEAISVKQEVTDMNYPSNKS
sheep Cyclooxygenase-2 (Cox2), PTGS2 (gene 443460), sequence (P79208 whole entry, looked up): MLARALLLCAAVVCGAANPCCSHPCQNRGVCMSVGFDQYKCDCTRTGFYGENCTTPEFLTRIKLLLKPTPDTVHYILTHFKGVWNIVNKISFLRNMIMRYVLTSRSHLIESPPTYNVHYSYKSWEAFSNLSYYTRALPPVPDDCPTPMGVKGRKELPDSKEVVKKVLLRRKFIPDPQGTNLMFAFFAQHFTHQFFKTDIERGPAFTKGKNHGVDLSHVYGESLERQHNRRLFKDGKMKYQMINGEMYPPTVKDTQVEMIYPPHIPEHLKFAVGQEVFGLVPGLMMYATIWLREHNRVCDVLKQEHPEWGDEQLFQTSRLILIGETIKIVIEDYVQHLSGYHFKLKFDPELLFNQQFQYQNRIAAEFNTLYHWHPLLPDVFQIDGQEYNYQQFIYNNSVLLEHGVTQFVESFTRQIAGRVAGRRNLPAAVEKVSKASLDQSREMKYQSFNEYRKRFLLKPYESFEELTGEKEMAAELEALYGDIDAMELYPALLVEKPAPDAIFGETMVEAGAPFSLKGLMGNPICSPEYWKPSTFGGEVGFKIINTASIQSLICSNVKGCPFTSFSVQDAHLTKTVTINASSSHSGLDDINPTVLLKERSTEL
human Vascular Endothelial Growth Factor Receptor 2 (VEGFR2), KDR (gene 3791), sequence (P35968 whole entry, looked up): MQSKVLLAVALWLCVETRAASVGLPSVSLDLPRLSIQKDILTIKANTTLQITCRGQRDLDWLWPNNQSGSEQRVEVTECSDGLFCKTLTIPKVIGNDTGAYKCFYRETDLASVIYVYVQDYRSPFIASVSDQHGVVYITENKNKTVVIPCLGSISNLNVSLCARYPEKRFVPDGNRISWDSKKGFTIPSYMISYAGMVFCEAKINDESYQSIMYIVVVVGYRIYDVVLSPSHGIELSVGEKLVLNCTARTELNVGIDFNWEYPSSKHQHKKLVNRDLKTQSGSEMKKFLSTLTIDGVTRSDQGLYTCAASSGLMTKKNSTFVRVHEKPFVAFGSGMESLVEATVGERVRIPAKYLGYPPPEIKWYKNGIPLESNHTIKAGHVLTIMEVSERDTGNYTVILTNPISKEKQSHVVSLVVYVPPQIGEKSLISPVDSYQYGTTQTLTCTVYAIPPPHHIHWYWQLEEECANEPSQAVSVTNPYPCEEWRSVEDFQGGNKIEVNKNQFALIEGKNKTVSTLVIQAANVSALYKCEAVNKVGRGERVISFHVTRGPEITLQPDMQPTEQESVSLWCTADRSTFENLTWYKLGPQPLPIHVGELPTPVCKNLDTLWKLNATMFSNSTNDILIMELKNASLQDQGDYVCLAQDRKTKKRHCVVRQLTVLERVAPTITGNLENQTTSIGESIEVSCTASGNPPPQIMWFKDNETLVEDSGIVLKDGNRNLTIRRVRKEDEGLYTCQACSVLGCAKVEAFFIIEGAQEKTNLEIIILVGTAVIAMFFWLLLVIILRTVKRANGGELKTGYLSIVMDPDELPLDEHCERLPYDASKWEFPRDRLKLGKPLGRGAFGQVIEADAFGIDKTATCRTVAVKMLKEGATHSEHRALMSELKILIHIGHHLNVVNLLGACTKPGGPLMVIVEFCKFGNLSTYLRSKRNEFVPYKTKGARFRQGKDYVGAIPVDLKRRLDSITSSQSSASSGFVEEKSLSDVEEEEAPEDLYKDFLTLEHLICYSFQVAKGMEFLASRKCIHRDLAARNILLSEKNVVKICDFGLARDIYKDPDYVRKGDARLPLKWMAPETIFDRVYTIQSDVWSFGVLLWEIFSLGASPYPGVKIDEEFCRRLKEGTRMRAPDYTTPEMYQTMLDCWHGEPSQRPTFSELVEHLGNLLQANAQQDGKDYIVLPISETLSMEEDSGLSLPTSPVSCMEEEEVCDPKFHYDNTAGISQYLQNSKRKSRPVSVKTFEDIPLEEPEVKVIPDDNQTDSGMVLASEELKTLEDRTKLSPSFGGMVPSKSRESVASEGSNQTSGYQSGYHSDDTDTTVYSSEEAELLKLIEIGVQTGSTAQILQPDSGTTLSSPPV
human Vascular Endothelial Growth Factor Receptor 3 (VEGFR3), FLT4 (gene 2324), sequence (P35916 whole entry, looked up): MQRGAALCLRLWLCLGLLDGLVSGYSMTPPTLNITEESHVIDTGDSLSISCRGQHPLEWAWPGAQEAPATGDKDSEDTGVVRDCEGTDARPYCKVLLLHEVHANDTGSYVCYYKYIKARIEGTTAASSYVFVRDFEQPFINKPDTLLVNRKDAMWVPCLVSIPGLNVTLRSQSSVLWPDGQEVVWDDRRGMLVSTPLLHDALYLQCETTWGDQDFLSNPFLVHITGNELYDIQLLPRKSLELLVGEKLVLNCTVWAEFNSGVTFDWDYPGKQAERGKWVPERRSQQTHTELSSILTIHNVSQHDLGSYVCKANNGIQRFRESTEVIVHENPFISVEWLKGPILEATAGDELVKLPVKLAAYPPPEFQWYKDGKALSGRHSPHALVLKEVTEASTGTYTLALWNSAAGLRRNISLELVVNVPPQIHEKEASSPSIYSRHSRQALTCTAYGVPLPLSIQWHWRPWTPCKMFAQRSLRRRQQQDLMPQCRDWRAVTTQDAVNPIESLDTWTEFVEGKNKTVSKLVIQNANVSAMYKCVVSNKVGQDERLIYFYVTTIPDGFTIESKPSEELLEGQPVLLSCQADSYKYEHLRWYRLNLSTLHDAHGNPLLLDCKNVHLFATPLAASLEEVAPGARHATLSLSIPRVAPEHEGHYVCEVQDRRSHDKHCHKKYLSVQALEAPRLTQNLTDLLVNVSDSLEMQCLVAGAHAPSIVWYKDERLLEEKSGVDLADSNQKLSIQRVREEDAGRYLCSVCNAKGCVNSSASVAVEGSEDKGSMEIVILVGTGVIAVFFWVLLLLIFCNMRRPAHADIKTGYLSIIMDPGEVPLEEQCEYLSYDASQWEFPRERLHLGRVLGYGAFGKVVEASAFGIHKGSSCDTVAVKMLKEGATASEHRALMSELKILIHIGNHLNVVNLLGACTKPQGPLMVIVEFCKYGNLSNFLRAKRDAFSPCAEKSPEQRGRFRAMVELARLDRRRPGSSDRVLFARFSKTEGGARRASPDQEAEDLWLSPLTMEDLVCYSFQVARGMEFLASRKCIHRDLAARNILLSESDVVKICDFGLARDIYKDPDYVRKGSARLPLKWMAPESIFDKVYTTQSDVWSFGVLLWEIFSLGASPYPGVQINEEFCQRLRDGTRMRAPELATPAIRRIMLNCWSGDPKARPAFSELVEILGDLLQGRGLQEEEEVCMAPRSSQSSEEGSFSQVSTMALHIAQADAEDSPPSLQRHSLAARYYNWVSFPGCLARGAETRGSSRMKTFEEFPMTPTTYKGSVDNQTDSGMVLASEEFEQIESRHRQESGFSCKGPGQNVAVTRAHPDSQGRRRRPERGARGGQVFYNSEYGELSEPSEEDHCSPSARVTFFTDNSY

For `Cc1ncc([C@@H](CCCCCCc2ccc3c(n2)NCCC3)CC(=O)O)cn1`, the AC50 [1] was 18.6 µM (active), the outcome [2] was “inactive” and the outcome [3] was “inactive”. For the same compound, the outcome [4] was “inactive”, the outcome [5] was “inactive” and the outcome [6] was “inactive”. For the same compound, the outcome [7] was “inactive”, the outcome [8] was “inactive” and the AC50 [9] was 29 µM (active).
For `OC[C@H]1O[C@@H]2O[C@H]3[C@H](O)[C@@H](O)[C@@H](O[C@H]4[C@H](O)[C@@H](O)[C@@H](O[C@H]5[C@H](O)[C@@H](O)[C@@H](O[C@H]6[C@H](O)[C@@H](O)[C@@H](O[C@H]7[C@H](O)[C@@H](O)[C@@H](O[C@H]1[C@H](O)[C@H]2O)O[C@@H]7CO)O[C@@H]6CO)O[C@@H]5CO)O[C@@H]4CO)O[C@@H]3CO`, the outcome [10] was “inactive” and the AC50 [9] was 3.51 µM (active).
`CC1(C)C(=O)N(Cl)C(=O)N1Cl` was tested, and the outcome [10] was “inactive”.
`CNC(C)=O` was tested, and the outcome [10] was “inactive”.
`NC(=O)NN=Cc1ccc([N+](=O)[O-])o1` was tested, and the AC50 [10] was 10.9 µM (active).
`OCCOCCOCCO` was tested, and the outcome [10] was “inactive” and the outcome [7] was “inactive”.
For `O=C(O)c1cccc(C[C@@H]2COc3ccc(OCc4nc5cc(F)ccc5s4)cc3[C@@H]2O)c1`, the outcome [11] was “inactive” and the outcome [12] was “inactive”.
In the case of `c1ccc(C(O[C@@H]2CCCN(CCc3ccc4c(c3)OCO4)C2)c2ccccc2)cc1`, the AC50 [11] is reported as 4.09 µM (active), the outcome [13] is reported as “inactive” and the AC50 [14] is reported as 10.6 µM (active).
With `CC(C)c1nnc2ccc(-c3ocnc3-c3cc(F)ccc3F)cn12` the outcome [5] was “inactive” and the outcome [6] was “inactive”.
For `NC(=O)N(O)[C@@H]1COc2cc(OCc3ccccc3)ccc21`, the AC50 [11] was 19.9 µM (active).
For `C=CCc1cc(S(=O)(=O)c2ccc(O)c(CC=C)c2)ccc1O`, the AC50 [8] was 21.2 µM (active) and the AC50 [15] was 1.07 µM (active).
`CCn1nc(C)c2c1C(=O)NCC(c1ccc(O)cc1)=N2` was tested, and the outcome [9] was “inactive”.
With `O=C1CN(N=Cc2ccc([N+](=O)[O-])o2)C(=O)N1` the outcome [12] was “inactive” and the outcome [15] was “inactive”.
`OCCNCCO` was tested, and the outcome [8] was “inactive”.
With `O=S(=O)(O)c1ccc(N=Nc2c(O)ccc3cc(S(=O)(=O)O)ccc23)cc1` the AC50 [12] was 25 µM (active).
In the case of `CCCCC(CC)C(=O)OCCOCCOCCOC(=O)C(CC)CCCC` (centres undefined), the outcome [11] is reported as “inactive”, the outcome [7] is reported as “inactive” and the AC50 [12] is reported as 5.94 µM (active).
With `Cn1cc[nH]c1=S` the outcome [5] was “inactive” and the outcome [6] was “inactive”.
For `CCCCCCCCCCCCCCO`, the outcome [8] was “inactive” and the AC50 [12] was 11.7 µM (active).
In the case of `Cn1c(=O)c2[nH]cnc2n(C)c1=O`, the outcome [16] is reported as “inactive”.
`NC(N)=O` was tested, and the outcome [5] was “inactive”.
`CC[C@H](C)C(=O)O[C@H]1C[C@H](O)C=C2C=C[C@H](C)[C@H](CC[C@@H](O)C[C@@H](O)CC(=O)O)[C@H]21` was tested, and the outcome [7] was “inactive”, the outcome [8] was “inactive” and the AC50 [9] was 4.48 µM (active). The outcome [17] was “inactive” and the outcome [15] was “inactive”.
With `Cc1nccn1-c1ccc(Sc2cccc(C3(C(N)=O)CCOCC3)c2)cc1` the AC50 [11] was 9.43 µM (active).
In the case of `O=C(NO)C1(NS(=O)(=O)c2ccc(Oc3ccc(F)cc3)cc2)CCOCC1`, the outcome [18] is reported as “inactive” and the outcome [7] is reported as “inactive”.
In the case of `COc1cc(C(C)C)c2c(c1)S(=O)(=O)N(COc1cc(=O)n3cccc(OCCN4CCCCC4)c3n1)C2=O`, the outcome [11] is reported as “inactive” and the outcome [9] is reported as “inactive”.
In the case of `CCc1cccc(CC)c1N`, the outcome [5] is reported as “inactive”.
For `O=C(N[C@H](CO)[C@H](O)c1ccc([N+](=O)[O-])cc1)C(Cl)Cl`, the outcome [15] was “inactive”.
With `OCc1c[nH]c2ccccc12` the AC50 [15] was 25 µM (active).
`CC(C)C(=O)Nc1ccc([N+](=O)[O-])c(C(F)(F)F)c1` was tested, and the outcome [11] was “inactive”.
With `CCCCCCOC(=O)CC(CC(=O)OCCCCCC)(OC(=O)CCC)C(=O)OCCCCCC` the outcome [5] was “inactive”.
In the case of `CCCCCCCCN(C)C`, the outcome [11] is reported as “inactive” and the outcome [12] is reported as “inactive”.
`Cc1ccc(S(=O)(=O)NC(=O)NN2CCCCCC2)cc1` was tested, and the outcome [8] was “inactive”.
With `OCc1ccccc1` the AC50 [9] was 12.3 µM (active).

Source: PubChem BioAssay (EPA / NIEHS)
